Screening results as filed in PubChem.
Wnt act – Wnt/beta-catenin pathway activation. AID 743398. Wnt/beta-catenin reporter cell assay, activator, plate reader. 1.2% of 300,000 active. activation, % at 9.35 µM; in the data active means activation above about 30%, passing the limit was not always enough; inconclusive means no clear call, values can overlap the other calls;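 further: 0% = neutral control wells and 100% = positive control wells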
HSF1 activator – increases HSF-1 driven luciferase reporter signal | NIH3T3-HGL HSF-1 luciferase reporter, MG132, 8 h; 100% = twice DMSO control signal | activation, % at 9 µM | 1.7% of 300,000 active;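 active means mean replicate activation of at least 50% with a set share of replicates each reaching 50%; inconclusive means only one of those two conditions met; inactive means mean below 50% and too few replicates reaching it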;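 further: 0% = median of the neutral control wells and 100% = twice that signal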
MITF act – activators of MITF-driven TRPM1 promoter activity in SK-MEL-5 cells | activation, % at 12.5 µM | SK-MEL-5 TRPM1-promoter luciferase, 24 h; % of positive control, neutral wells = 0 | 0.75% of 300,000 active;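 active means mean activation of at least 80% with every replicate also reaching 80%; inconclusive means mean reaches 80% but some replicate falls short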;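 further: 0% = neutral control wells and 100% = parthenolide positive control wells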
HSF1 inhib – HSF1 inhibition | 0.77% of 300,000 active | activity change, negative = inhibition, % at 7.5 µM (by protocol) | AID 2098 | NIH3T3-HGL HSE-luciferase, MG132-induced, luminescence 8 h; active compounds read low;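 active means more than half of replicate wells show activity change below -50%, luminescence cut by over half; inconclusive means some wells, but at most half, below -50%; inactive means no replicate well below -50%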;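 further: luciferase reports HSF-1 transcriptional activity via heat shock element; 0% = median of DMSO wells and -100% = zero luminescence signal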
esBAF inh – SWI/SNF esBAF complex inhibition | AID 602393 | mouse ES cells, Bmi1-luciferase knock-in reporter, 24 h; 100% = twice the neutral-well signal | reporter increase, % at 12.5 µM | 2% of 350,000 active; in the data active means activation above about 40%; inconclusive means no clear call, values can overlap the other calls;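 further: 0% = median of the plate's neutral control wells and 100% = double that signal; a rise in the Bmi1 reporter signal indicates esBAF inhibition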
* = called active by the depositor; ? = inconclusive; / = no result shown. Sampled rows, rich in hits. Any-hit rate of the full collection: about 3.8%.

SMILES	Wnt act	HSF1 activator	MITF act	HSF1 inhib	esBAF inh
Cc1ccc(C(=O)NC2CCCC2)s1	0	-5	12	-1	/
CO[C@@H]1CN(C)C(=O)c2cc(NC(=O)C3CCCC3)ccc2OC[C@@H](C)N(CCC(F)(F)F)C[C@@H]1C	/	/	/	/	1
O=C(NCCO)c1ccc2c3n(nc2c1)-c1ccccc1CO3	37*	28	73	15	2
COc1ccc(-c2noc(-c3ccc4c(c3)OCO4)n2)cc1	21	23	87*	13	/
C[C@H]1CN([C@@H](C)CO)C(=O)c2cc(-c3ccc(C#N)cc3)cnc2O[C@@H]1CN(C)Cc1cncnc1	/	/	/	/	-3
N#Cc1c(/N=C/c2ccc(-c3ccc(C(=O)O)c(Cl)c3)o2)sc2c1CCCC2	0	/	13	/	10
CC1(C)Cc2c(sc3[nH]c(=S)n(Cc4ccco4)c(=O)c23)CO1	-8	40	5	23	-6
CS(=O)(=O)N(CC(=O)Nc1ccc(CC#N)cc1)c1ccc(C23CC4CC(CC(C4)C2)C3)cc1	0	60*	8	48	28
COC(=O)C[C@@H]1CC[C@@H]2[C@H](COc3ccc(NC(=O)c4ccccc4)cc3C(=O)N2C)O1	/	/	/	/	-7
Oc1ccc2ccccc2c1C=NNc1ccccn1	-23	70*	11	70*	/
C=CCn1c(SCC(=O)Nc2ccc3c(c2)OCO3)nnc1-c1ccccc1	0	2	0	4	-8
CC12CCC3C(CCC4CC(O)CCC43C)C1CC(O)C2 (stereo not drawn)	-2	/	-1	/	/
Cc1cc(-c2ccccc2)nc(-c2ccccc2)c1C	-1	14	8	-1	-7
CNCc1c(OCc2ccc(F)cc2)ccc2ccccc12	12	-10	3	2	-3
CC(C)[C@H](NC(=O)c1ccco1)C(=O)OCC(=O)Nc1ccc(F)cc1	-2	7	0	5	/
Cc1cc(C)c(NC(=O)Nc2ccc3c(c2)OCO3)c(C)c1	13	-80	25	-75*	14
O=C(C[C@H]1CC[C@H]2[C@@H](COC[C@@H](O)CN2S(=O)(=O)c2cccc(F)c2)O1)NCc1ccc2c(c1)OCO2	/	/	/	/	-4
C[C@@H]1CN([C@H](C)CO)C(=O)c2cc(NS(C)(=O)=O)ccc2O[C@@H]1CN(C)Cc1ccc(-c2ccccc2)cc1	/	/	/	/	8
CCCNC(=O)Nc1ccc2c(c1)C(=O)N(C)C[C@@H](OC)[C@H](C)CN(CCC(F)(F)F)[C@@H](C)CO2	/	/	/	/	3
Fc1ccc2cnc(-c3cccnc3)cc2c1	9	/	48	/	31
COc1ccccc1NC(=O)N1C[C@@H]2[C@H](c3ccccc31)[C@H](CO)N2C(=O)c1ccccc1	/	/	/	/	2
COc1ccccc1CN1C[C@@H](C)[C@H](OC)CN(C)C(=O)c2ccc(NC(C)=O)cc2OC[C@@H]1C	/	/	/	/	-1
COc1ccc(S(=O)(=O)Nc2cccc3c2O[C@H](CN(C)CC2CC2)[C@H](C)CN([C@@H](C)CO)C3=O)cc1	/	/	/	/	-6
O=C(Nc1nc2ccc(F)cc2s1)c1ccccn1	-2	110*	/	60	/
CN(C)c1ccc(/C=N/NC(=O)c2ccn(C)n2)cc1	34*	22	44	3	/
SMILES	Wnt act	HSF1 activator	MITF act	HSF1 inhib	esBAF inh
CCOC(=O)c1sc(Nc2nc3c(OC)cccc3s2)nc1C	/	26	1	27	67*
CCCn1nnc(NC(=O)c2ccc3ccccc3c2)n1	9	1	122*	-6	/
O=C(c1c(F)cccc1F)N1CCCC(c2nc(-c3cccs3)no2)C1 (stereo not drawn)	13	37	48	13	81*
C=CCn1c(SCc2csc(-c3ccc(Cl)cc3)n2)nnc1-c1ccccc1OC	1	58*	-1	30	/
O=C(O)COn1c(-c2ccccc2)nc2ccc([N+](=O)[O-])cc21	12	82*	59	40	49*
Cc1ccc(/C=N/Nc2nc(C(C)(C)C)cs2)o1	5	5	85*	-1	?
CC=Cc1ccc2n(c1=O)C[C@H]1[C@H](CO)[C@@H](C(=O)NC3CCCCC3)N(C(=O)C3CC3)[C@@H]21 (mixture of isomers)	/	/	/	/	1
CCCNC(=O)Nc1ccc2c(c1)C(=O)N(C)C[C@H](OC)[C@H](C)CN(Cc1ccccc1)[C@@H](C)CO2	/	/	/	/	-3
CCOc1ccc(NCc2cccn2-c2nnc(N3CCC(C(=O)NCCCN4CCCCC4)CC3)s2)cc1	0	-68	6	-57*	-4
CN(CC(=O)Nc1ccc(F)cc1)C(=O)COC(=O)c1cc(S(=O)(=O)N(C)C)ccc1N1CCCC1	0	-74	-5	-68*	-1
Cc1ccc(C)c(OCc2cc(C(=O)N3CCOCC3)no2)c1	15	24	74	15	50*
CCCN1[C@@H]2c3ccc(-c4ccccc4F)c(=O)n3C[C@@H]2[C@@H](CO)[C@@H]1C(=O)N1CCN(C)CC1	/	/	/	/	2
CC(C)C(=O)Nc1ccc2c(c1)C(=O)N(C)[C@@H]1CC[C@@H](CC(=O)O)O[C@H]1CO2	/	/	/	/	3
Clc1cc(Cl)c(OCc2nc(-c3ccccn3)no2)cc1Cl	51*	110*	/	69	7
CCc1ccc(/C=N\NC(=O)c2ccc(Br)o2)s1	/	34	51	21	/
Cc1nc2ccccc2c(=O)n1/N=C/c1ccc([N+](=O)[O-])o1	/	-9	/	6	/
O=C(CCc1ccccc1)Nc1ccc(Cl)cn1	/	9	19	1	43*
COc1ccccc1/C=C/C=N/NC(=O)c1cccs1	4	61*	/	22	/
C/C=C/c1ccc2c(c1)O[C@@H](CN(C)Cc1ccncc1)[C@H](C)CN([C@@H](C)CO)S2(=O)=O	/	/	/	/	0
CCn1c(S(=O)(=O)O)nc2ccccc21	-3	-77	-2	-69*	-3
CCOC(=O)N1CCC(NC(=O)CN2C(=O)CSc3ncccc32)CC1	-2	24	10	2	-2
O=C(Nc1ccc2c(c1)oc1ccccc12)c1ccncc1	?	15	/	13	32
C=CCSc1nc2ccccc2n1C(=O)/C=C/c1ccc(OC)c(OC)c1	0	71*	-38	44	5
C[C@@H]1CCCCO[C@H](CN(C)C(=O)Nc2ccccc2)[C@@H](C)CN([C@@H](C)CO)C(=O)c2cc(NS(=O)(=O)c3cccs3)ccc2O1	/	/	/	/	-2
N#Cc1c(/N=C/c2ccc(-c3ccccc3C(=O)O)o2)sc2c1CCCC2	9	-10	38	1	57*
Cc1cccc(CC(=O)c2c[nH]c3ccccc23)c1	12	12	/	11	/
